# Assay results reported in PubChem BioAssay (NCATS).
# Inconclusive results are not listed. Activity calls are given as the source filed them. Unless noted, calls follow the shape of the dose curve; as a rule, active = well fitted curve in the direction sought with a large enough effect; inconclusive = small, poorly fitted or top-dose-only effect, or another doubt; inactive = no such curve, though single readings can be large; an effect the other way counts as inactive or inconclusive.
# Tests used:
# [1] = target: Cytochrome P450 3A4 (Homo sapiens) (UniProt P08684); assay: qHTS Assay for Activators of Cytochrome P450 3A4 (AID 885); also: nearly all actives have a fitted effect of over 65% in size
# Sequence of Cytochrome P450 3A4 (Homo sapiens) (P08684 whole entry, looked up): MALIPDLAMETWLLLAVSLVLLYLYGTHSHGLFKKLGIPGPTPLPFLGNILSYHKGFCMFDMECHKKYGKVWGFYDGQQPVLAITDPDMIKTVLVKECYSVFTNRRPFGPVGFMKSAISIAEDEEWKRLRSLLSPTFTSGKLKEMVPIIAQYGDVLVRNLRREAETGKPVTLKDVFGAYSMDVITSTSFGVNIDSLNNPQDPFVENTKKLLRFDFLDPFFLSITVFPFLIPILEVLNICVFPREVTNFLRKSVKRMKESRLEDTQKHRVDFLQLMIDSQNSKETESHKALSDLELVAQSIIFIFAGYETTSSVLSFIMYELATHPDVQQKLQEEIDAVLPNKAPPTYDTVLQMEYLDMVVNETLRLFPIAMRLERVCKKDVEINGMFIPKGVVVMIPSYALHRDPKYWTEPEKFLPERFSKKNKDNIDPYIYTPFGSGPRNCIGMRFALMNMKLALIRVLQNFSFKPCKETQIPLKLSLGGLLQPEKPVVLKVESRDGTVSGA
# Method in brief: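 Quantitative HTS format: compounds preincubated with 20nM human CYP3A4 and Luciferin-PPXE substrate at KM, reaction started by NADPH regeneration, stopped after 60 min, luciferase luminescence read 20 min later.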
# [2] = Confirmation and Secondary Assay for Modulators of Hemoglobin Beta Chain Splicing at IVS2 654 locus (AID 910);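 also: HeLa cells stably carrying EGFP split by mutant beta-globin IVS2-654 intron; per-well total GFP intensity by laser scanning cytometry after 2-day treatment; % of control where 0% means no effect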
# Method in brief: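 Readout: per-well total peak green fluorescence (488 nm ex, 500–520 nm em) from objects 5–250 µm, reflecting correct splicing of an EGFP-654 reporter. Compounds were applied for 2 days at 37 °C to overnight-plated HeLa EGFP-654 cells; controls were DMSO and 500 nM IVS2-654 PNA.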
# [3] = Confirmation and Secondary Assay for Modulators of Hemoglobin Beta Chain Splicing at IVS2 705 locus (AID 930);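 also: HeLa cells stably expressing the EGFP-705 splicing reporter; GFP fluorescence per well restored by corrected splicing of the IVS2-705 intron in EGFP; % of control where 0% means no effect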
# Method in brief: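 Assay measures total GFP intensity per well in HeLa EGFP-705 cells after 2 days with compound; mis-splicing normally truncates EGFP, so fluorescence indicates corrected splicing.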
# [4] = qHTS Assay for Lipid Storage Modulators (AID 1519; calls by dose curve; as to activity change, negative = inhibition: % is scaled to controls: 0 for no effect and ±100 for the full control effect); conditions: Drosophila S3 cells, BODIPY lipid droplet/cell ratio, laser cytometry, cells loaded with oleic acid; for activity change, negative = inhibition: at 57.5 µM (top of the series)
# Method in brief: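 Cells seeded at 5,000 per well were treated with compounds over a concentration series and loaded with oleic acid (400 uM, as added). Lipid droplet fluorescence (488 nm excitation, 500-530 nm channel) was read by laser-scanning cytometry and normalized to 20 uM Triacsin C.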
# [5] = target: Ubiquitin carboxyl-terminal hydrolase 1 (Homo sapiens) (UniProt O94782); assay: Inhibitors of USP1/UAF1: Pilot qHTS (AID 504865); also: nearly all actives have a fitted effect of over 35% in size; also: potency is read from the fitted curve at half-maximal effect;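 as to activity change, negative = inhibition: rhodamine fluorescence freed from ubiquitin-rhodamine substrate followed over time; top concentration of the series differs between compounds; % is scaled to controls: 0 for no effect and ±100 for the full control effect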
# Sequence of Ubiquitin carboxyl-terminal hydrolase 1 (Homo sapiens) (O94782 whole entry, looked up): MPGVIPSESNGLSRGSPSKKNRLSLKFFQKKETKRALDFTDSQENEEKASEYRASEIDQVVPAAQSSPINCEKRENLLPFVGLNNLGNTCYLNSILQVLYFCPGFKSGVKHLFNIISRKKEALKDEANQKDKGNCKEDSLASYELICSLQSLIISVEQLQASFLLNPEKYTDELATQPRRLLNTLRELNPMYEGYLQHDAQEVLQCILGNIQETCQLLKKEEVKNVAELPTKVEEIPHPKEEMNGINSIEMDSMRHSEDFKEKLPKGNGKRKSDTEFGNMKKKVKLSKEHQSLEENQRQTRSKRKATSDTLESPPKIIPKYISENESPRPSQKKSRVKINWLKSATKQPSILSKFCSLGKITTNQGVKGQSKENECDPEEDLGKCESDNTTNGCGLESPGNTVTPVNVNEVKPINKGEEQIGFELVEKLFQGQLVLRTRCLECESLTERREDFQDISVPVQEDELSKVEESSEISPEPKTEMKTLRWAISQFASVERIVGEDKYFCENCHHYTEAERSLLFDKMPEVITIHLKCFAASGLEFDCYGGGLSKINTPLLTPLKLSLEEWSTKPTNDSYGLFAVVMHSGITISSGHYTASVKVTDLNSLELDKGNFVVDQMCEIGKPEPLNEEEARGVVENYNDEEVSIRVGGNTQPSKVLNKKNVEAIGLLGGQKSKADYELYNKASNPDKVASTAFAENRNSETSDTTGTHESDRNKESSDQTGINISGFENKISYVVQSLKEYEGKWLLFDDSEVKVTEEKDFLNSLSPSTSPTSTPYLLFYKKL
# Method in brief: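 Kinetic fluorescence assay: 1nM USP1/UAF1, 15 min compound preincubation, then 150nM Ub-Rho; 480/540 nm.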
# [6] = target: Cytochrome P450 3A4 (Homo sapiens) (UniProt P08684); assay: qHTS Assay for Inhibitors and Substrates of Cytochrome P450 3A4 (AID 884); also: % is scaled to controls: 0 for no effect and ±100 for the full control effect; nearly all actives have a fitted effect of over 50% in size
# Method in brief: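 20 nM human CYP3A4 with 25 uM Luciferin-PPXE (at KM) in 200 mM KPO4, preincubated 10 min with compound; NADPH regeneration started a 60 min RT reaction. Luciferin detected by luminescence, normalized to 57 uM ketoconazole as full inhibition.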
# [7] = target: DNA dC->dU-editing enzyme APOBEC-3G (Homo sapiens) (UniProt Q9HC16); assay: qHTS for inhibitors of Vif-A3G interactions: Validation (AID 588379); also: 0% is about no effect
# Sequence of DNA dC->dU-editing enzyme APOBEC-3G (Homo sapiens) (Q9HC16 whole entry, looked up): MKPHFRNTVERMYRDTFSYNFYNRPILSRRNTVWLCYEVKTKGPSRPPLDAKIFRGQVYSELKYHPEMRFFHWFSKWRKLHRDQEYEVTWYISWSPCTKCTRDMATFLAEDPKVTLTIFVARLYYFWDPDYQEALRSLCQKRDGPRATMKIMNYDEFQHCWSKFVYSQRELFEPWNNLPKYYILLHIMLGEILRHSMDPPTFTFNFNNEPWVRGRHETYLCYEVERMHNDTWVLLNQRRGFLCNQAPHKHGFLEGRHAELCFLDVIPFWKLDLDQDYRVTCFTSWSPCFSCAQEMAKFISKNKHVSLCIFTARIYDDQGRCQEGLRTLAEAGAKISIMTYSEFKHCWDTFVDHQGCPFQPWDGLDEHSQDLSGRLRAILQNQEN
# Method in brief: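 HeLa cells stably expressing Vif and A3G-eYFP, 700 cells/well, incubated overnight at 37 deg C, then exposed to compound overnight at 37 deg C. Inhibition of Vif-mediated degradation read as increased yellow fluorescence (Ex 488/Em 500-530) by laser-scanning cytometry.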
# [8] = measured here: cell count channel max response
# [9] = measured here: lipid channel max response
SMILES,Potency [1],Potency [2],Potency [3],"activity change, negative = inhibition [4]","max response [4, 8] [%]","max response [4, 9] [%]",Potency [5],Potency [6],outcome [7]
COc1cc(C2c3cc4c(c(O)c3CC3COC(=O)C32)OCO4)cc(OC)c1OC (stereo not drawn),inactive,inactive,inactive,3.6% (inactive),11.9,14.5,inactive,,
CNC1C2CN3CCC(O2)C13 (stereo not drawn),,,,3.03% (inactive),7.52,11.5,,inactive,inactive
CN1C2CC(OC(=O)C(CO)c3ccccc3)CC1C(O)C2 (stereo not drawn),,inactive,inactive,5.64% (inactive),7.52,14.4,inactive,,
CC1/C=C/C=C/CC/C=C/C=C/C=C/C=C/C(OC2OC(C)C(O)C(N)C2O)CC2O[C@](O)(CC(O)C(O)CCC(O)CC(O)CC(O)CC(=O)OC(C)C(C)C1O)CC(O)C2C(=O)O (stereo partly drawn),,inactive,inactive,9.08% (inactive),17,32,inactive,,
CCC(C)C(=O)c1c(O)c(C)c2oc3c(C)c(O)c(C(=O)C(C)CC)c(O)c3c2c1O (stereo not drawn),,inactive,inactive,-5.67% (inactive),-3.74,-10.1,inactive,,
CC1(C)C(O)CC(=O)[C@]2(C)C1CC(=O)[C@]1(C)C2CC[C@@]2(C)C(c3ccoc3)OC(=O)C3O[C@@]321 (stereo partly drawn),inactive,inactive,inactive,-3.35% (inactive),16.1,14.7,inactive,,
CNc1ccccc1C(=O)O,,inactive,inactive,-0.857% (inactive),25,25.4,inactive,,
CC[C@H]1C2CC3[C@@H]4N(C)c5ccccc5[C@]45C[C@@H](C2[C@H]5O)N3[C@@H]1O (stereo partly drawn),,,,-0.775% (inactive),15.3,14.3,,inactive,inactive
C=C[C@H]1CN2CCC1C[C@@H]2C(O)c1ccnc2ccccc12 (stereo partly drawn),,,,7.24% (inactive),20.2,27.5,,inactive,inactive
OC[C@@H]1CCCN2CCCC[C@@H]12,,,,-9.64% (inactive),-24.5,-31.5,,,inactive
O=C1NC(=O)C(=O)C(=O)N1,,inactive,inactive,2.7% (inactive),15,19.9,89.1 µM (active),,
